HCV inh = inhibitors of hepatitis C virus infection; Huh7.5.1 HCVcc-Cre infection, luciferase reporter, 44 h; 340,000 tested, 3.4% active; Potency, µM (series often up to 41.8 µM), actives largely listed as inhibitors; AID 651820; active = well fitted inhibition curve with a large enough effect; inconclusive = small, poorly fitted or top-dose-only effect, or another doubt; inactive = no such curve, though single readings can be large or run the other way
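Antiviral activity was scored by luciferase reporter output from cells infected with HCVcc-Cre (~0.5 moi) in presence of compound, 44 h infection period, cells seeded 1,000/well 4 h prior.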
FMDV inh = blocks foot and mouth disease virus; FMDV antiviral cell-based qHTS; Potency, µM (doses to about 57.9 µM), most hits filed as inhibitors; 410,000 tested, 1.2% active; calls by dose curve; tested in HEK293T cells; note: read-out not given here; nearly all actives have a fitted effect of over 45% in size
LASV entry inh = Lassa virus entry inhibition. Lassa virus pseudotype entry inhibition, cell reporter. Potency, µM (doses to about 37.9 µM), most hits filed as inhibitors. 300,000 tested, 1.2% active. AID 540256; calls by dose curve; tested in HEK293 cells; note: nearly all actives have a fitted effect of over 50% in size
Marburg entry inh = blocks Marburg virus binding to or entry into cells; Marburg virus pseudotyped entry inhibition, cell reporter; Potency, µM (top dose mostly 37.8 µM), most hits filed as inhibitors; 300,000 tested, 1.8% active; calls by dose curve; tested in HEK293 cells
HCMV inh = blocks human cytomegalovirus replication | HFF cells, HCMV-luciferase reporter, 72 h; active compounds read low | activity change, negative = inhibition, % at 57.5 µM | 410,000 tested, 4.5% active | AID 1259415; in the data active = activity change below about -60%; inconclusive = no clear call, values can overlap the other calls; inactive = above about -39%
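Cell-based, HFFs, 1000 cells/well, 16 h 37C; cpds in DMSO + HCMV-luc, MOI 1 PFU/cell; 72 h 37C; OneGlo luminescence after 5 min RT; norm. to buffer vs Salinomycin 10uM.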
Numbers stand for hits; - = inactive; ? = inconclusive; . = not tested or not shown; ! = a repeat was not active. Most compounds without a hit are left out; they make up all but 7.9% or so of the library.

SMILES | HCV inh | FMDV inh | LASV entry inh | Marburg entry inh | HCMV inh
CCCN1C2CCCC1CC(NC(=O)Nc1cccc(C(C)=O)c1)C2 (centres undefined) | 2.8µM | - | - | - | -
CCn1c(CN2CCOCC2)nc2cc(NC(=O)c3cccc([N+](=O)[O-])c3)ccc21 | . | - | - | ? | -
COc1ccc(CC(=O)NCC(c2ccc(N(C)C)cc2)N2CCOCC2)cc1 (centres undefined) | . | - | ? | . | -
CN(C)c1ncnc2c1ncn2C1OC(CO)C(O)C1O (centres undefined) | 4.47µM | - | ? | ? | -
O=[N+]([O-])c1ccc(N2CCN(c3ccc([N+](=O)[O-])cc3CO)CC2)c(CO)c1 | 3.2µM | ? | - | - | -66
O=C(COC(=O)c1c2c(nc3ccccc13)CCCC2)Nc1ccc2c(c1)OCO2 | 5.62µM | - | ? | ? | -
O=S(=O)(c1ccc(F)cc1)N1CCN=C1SCc1cccnc1 | - | - | . | . | -67
Fc1ccc(CCNC(=S)Nc2ccc(F)cc2)cc1 | - | - | - | - | ?
COc1ccc(C(=O)NCCn2ccc3ccccc32)cc1 | - | - | ? | ? | -
Cc1ccc(CNC(=O)CCCc2c[nH]c3ccccc23)cc1 | - | - | - | - | -
Cc1nc2sc(C(c3cccs3)N3CCN(c4cccc(Cl)c4)CC3)c(O)n2n1 (centres undefined) | - | - | . | . | -61.9
COCCN1C(=O)CC[C@@]23C1=NC(C(=O)OC)=C(C(=O)OC)[C@@H]2N(Cc1ccccc1)c1ccccc13 | . | . | . | - | .
O=S(=O)(Nc1nc2ccccc2nc1Nc1ccc(N2CCOCC2)cc1)c1cc(Cl)ccc1Cl | ? | - | ? | 7.3µM | -
CCN1CCc2c(OCC(=O)N3N=C(c4cccs4)CC3c3ccc(F)cc3)cccc2C1=O (centres undefined) | 10µM | - | 11µM | ? | -
CCc1nc2ccccc2c(C(=O)NCc2ccccc2)c1C | - | - | - | - | -68
O=Nc1ccc(O)c2ncccc12 | ? | ? | . | . | -98
COc1cn(CC(=O)Nc2ccc(F)cc2)c(CN2CCCCC2)cc1=O | . | - | - | . | -
O=[N+]([O-])c1cc(Cl)c(O)c2ncccc12 | - | - | ? | ? | -98
O=C(NNC(=O)c1ccccc1O)c1ccc(Cl)c(S(=O)(=O)N2CCc3ccccc32)c1 | ? | ? | ? | - | -72
COc1cccc(CN(C)C(=O)c2cc(-c3ccc(F)cc3)nc3ccccc23)c1 | 31.6µM | - | ? | ? | .
COCCn1c(SCC(=O)Nc2ccc(C(F)(F)F)cc2)nc2c([nH]c3ccccc32)c1=O | . | - | - | . | -
CC(=O)c1ccc(NC(=O)NC2CCCc3ccccc32)cc1 (centres undefined) | ? | - | . | . | -
Cc1nc(-c2ccccn2)nc(SCC(=O)c2ccccc2)c1Cl | - | ? | ? | ? | -82
O=C(c1ccc(Br)cc1)c1cc([N+](=O)[O-])ccc1N1CCCCC1 | ? | - | ? | 0.73µM | -91
COC(=O)c1sccc1S(=O)(=O)N(CC(=O)NCc1ccc(C)cc1)c1ccc(C)c(C)c1 | . | - | - | . | -
SMILES | HCV inh | FMDV inh | LASV entry inh | Marburg entry inh | HCMV inh
C=CCC[C@@H](Cc1ccc(F)cc1)C(=O)OC[C@@H]1CCCN1C(=O)[C@H](CC=C)CC(=O)N[C@H](CO)Cc1ccccc1 | 10µM | ? | . | . | -
CC(C)(C)c1nc(SCC(=O)NCc2ccco2)c2ccccc2n1 | ? | - | - | - | -88.4
COc1ccc(NC(=O)CCOc2ccccc2F)cc1S(=O)(=O)N1CCCCC1 | 13µM | ? | ? | ? | -
CN(C(=O)CCl)C1CCCc2ccccc21 (centres undefined) | ? | 16µM | . | . | -
CCOc1ccc(NC(=O)CC2C(=O)N(c3ccccc3)C(=O)N2CCc2sccc2C)cc1 (centres undefined) | . | - | ? | - | -
COc1cc(/C=C/C(C)=NNc2ccccc2)ccc1O | ? | - | - | ? | -61.3
CC1=C(C(=O)N(C(C)C)C(C)C)CC(CC(=O)NC(c2ccccc2)c2ccccc2)C(=O)N1CCC1=CCCCC1 (centres undefined) | . | ? | . | . | -110
CCOCCc1nn2c(=O)cc(COC(=O)CNC(=O)c3ccc(F)cc3)nc2s1 | . | - | - | . | -
Cc1ccccc1CN1CCN(CC(=O)NCCCN2CCN(c3ccc(F)cc3)CC2)C1=O | 10µM | - | - | ? | -
O=C(Nc1cc(Cl)ccn1)C1CCN(S(=O)(=O)c2cccs2)CC1 | ? | ? | ? | ? | -73.2
COc1ccc(-n2sc3ccc(F)cc3c2=O)cc1 | 2.82µM | - | . | . | -
CCOc1ccc(C(=O)Nc2ccccc2N2CCOCC2)cc1 | - | - | - | - | ?
COc1cc(Cl)c(NC(=O)c2cc(S(=O)(=O)N3CCCCC3)c[nH]2)c(OC)c1 | . | - | - | . | -
CN1CCN(c2ccc([N+](=O)[O-])cc2C(=O)c2ccc(Br)cc2)CC1 | - | - | ? | ? | ?
Cc1cc(C)c(C(=O)N2CCCC(N3CCN(c4cccc(C(F)(F)F)c4)CC3)C2)o1 (centres undefined) | 11µM | ? | . | . | -
O=C(N/N=C/c1cnc(N2CCCCC2)s1)c1ccc(C(F)(F)F)cc1 | 11µM | - | . | . | -
COc1ccc(C)c2sc(N(CCCN(C)C)C(=O)c3ccc4c(c3)OCCO4)nc12 | ? | - | 10µM | ? | -
Cc1cc(=O)oc2cc(OC(=O)c3cncc(Br)c3)ccc12 | - | - | - | - | -103
CCCCNC(=O)c1sc2ncnc(NCC3CCCO3)c2c1C (centres undefined) | . | - | . | . | .
Cc1ccc(Cl)cc1-n1c(=O)cc(N2CCN(c3ccccc3)CC2)[nH]c1=O | . | - | - | . | ?
CCOc1ccc(CCn2c3c(c(=O)[nH]c2=O)C(NC(=O)c2cccc(F)c2)(C(F)(F)F)C(=O)N3)cc1OCC (centres undefined) | . | - | - | - | -
Cc1ccc(C)c(N2CCN(C(=O)CCc3nc(-c4ccc(Cl)cc4)no3)CC2)c1 | - | - | . | . | -
CCOc1ccc(-c2cc(-c3nc(-c4cc(OC)c(OC)c(OC)c4)no3)[nH]n2)cc1Cl | . | - | - | . | -
CCCCN(C)C(=O)C1CCN(CCCc2ccccc2)CC1 | - | - | - | - | -
O=C(NCCSc1c[nH]c2ccccc12)c1ccccc1Cl | . | - | - | - | -
SMILES | HCV inh | FMDV inh | LASV entry inh | Marburg entry inh | HCMV inh
COc1ccc(CCNC(=O)C(=O)NCCC2CCCCN2S(=O)(=O)c2ccccc2)cc1 (centres undefined) | - | ? | ? | - | ?
CC(C)c1ccc(C2N3CC4(C)CN2CC(c2ccccc2)(C3)C4=O)cc1 (centres undefined) | . | - | - | - | -
COc1ccc(C2CC(c3ccc4ccccc4c3)=NN2C(=O)CNC2CCCCC2)cc1 (centres undefined) | ? | ? | . | . | -
CCc1cc(C(=O)N2CCCC(C(=O)c3ccc(Oc4ccccc4)cc3)C2)n(C)n1 (centres undefined) | ? | ? | - | 11.2µM | ?
CCCS(=O)(=O)N1CCN=C1SCc1cccnc1 | - | - | - | - | -62
O=C(Nc1ccc(Cl)cc1)Nc1nnc(-c2ccncc2)s1 | ? | ? | 4µM | ? | -67
Cc1ccc(S(=O)(=O)Cn2nnnc2C(c2ccccc2)N2CCN(c3ccccc3)CC2)cc1 (centres undefined) | - | - | - | ? | -
CN(C)/C=N/c1ncc(C(=O)c2ccc(Cl)cc2Cl)s1 | ? | - | - | - | -61
CCOC(=O)c1cc(CC)sc1NC(=O)CC1Sc2ccc(C(F)(F)F)cc2NC1=O (centres undefined) | - | - | - | ? | -

Bioassay records deposited in PubChem BioAssay by National Center for Advancing Translational Sciences (NCATS).
